High-throughput results deposited in PubChem by National Center for Advancing Translational Sciences (NCATS).
A selection: hits, their analogues and other compounds. The true share with any hit is near 2.8%.
Mito fusion act – qHTS Assay for Small Molecule Inhibitors of Mitochondrial Division or Activators of Mitochondrial Fusion | Potency, µM (doses to about 46.1 µM), most hits filed as activators | S. cerevisiae fusion-defective mutant growth rescue, CellTiterGlo 48 h | actives 0.23% (n = 320,000); note: nearly all actives have a fitted effect of over 45% in size
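Luminescent cell viability in 1536-well qHTS format served as the measure of rescued growth in ts fusion-mutant S. cerevisiae cultured on non-fermentable YPEG for 48 hours at 37C.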
GLP-1R agonist – qHTS of GLP-1 Receptor Agonists; Potency, µM (series often up to 45.6 µM), actives largely listed as activators; actives 0.007% (n = 380,000); AID 624172, 2012; HEK293 GLP-1R CRE-luciferase, luminescence, 4-6 h; cells express a hypersensitive GLP-1R form
Target sequence (P43220 whole entry, looked up): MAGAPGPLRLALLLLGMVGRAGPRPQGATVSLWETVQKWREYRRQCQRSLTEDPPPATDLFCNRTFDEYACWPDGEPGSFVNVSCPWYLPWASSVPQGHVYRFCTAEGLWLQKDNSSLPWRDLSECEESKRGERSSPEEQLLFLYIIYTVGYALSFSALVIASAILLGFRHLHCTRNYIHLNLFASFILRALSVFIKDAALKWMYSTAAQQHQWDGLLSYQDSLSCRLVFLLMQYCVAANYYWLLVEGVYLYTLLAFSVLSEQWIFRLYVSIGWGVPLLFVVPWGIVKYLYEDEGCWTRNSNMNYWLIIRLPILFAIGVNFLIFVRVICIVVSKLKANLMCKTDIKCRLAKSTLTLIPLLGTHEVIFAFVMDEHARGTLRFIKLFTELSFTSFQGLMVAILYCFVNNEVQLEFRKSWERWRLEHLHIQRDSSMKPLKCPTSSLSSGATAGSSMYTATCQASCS
HEK293 tox – qHTS of GLP-1 Receptor Inverse Agonists: Cytotox Screen; HEK293 cAMP-luciferase reporter cells, luminescence, 24 h; Potency, µM (top dose mostly 38.3 µM), hits mostly inhibitors; actives 0.13% (n = 410,000); AID 624418, 2012;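 note: loss of luciferase light is scored as toxicity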
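A 23 nL compound transfer followed 12 hours of cell culture at 37 deg C; exposure then lasted 24 hr. Luciferase assay detection reagent was dispensed and plates read for luminescence after a 12 min room-temperature wait.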
BRCA1 expr act – qHTS Assay to Identify Small Molecule Activators of BRCA1 Expression; Potency, µM (highest dose often 46.1 µM), most hits filed as activators; AID 624202, 2012; MCF7-BRCA1-FFLuc reporter, luminescence, 48 h; response scale: scaled: vehicle 0%, 10 µM genistein 100%; actives 1.1% (n = 380,000); note: nearly all actives have a fitted effect of over 80% in size
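Compounds are tested at multiple concentrations on MCF7 BRCA1-luciferase reporter cells seeded at 2000 per well; after 48 h, a single luminescence end-point is taken and curves fitted to the normalized data.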
GLP1R inv ag – qHTS of GLP-1 Receptor Inverse Agonists (Inhibition Mode) | AID 624417, 2012 | actives 1.6% (n = 410,000) | Potency, µM (top dose mostly 38.3 µM), actives largely listed as inhibitors | HEK293 GLP-1R CRE-luciferase, luminescence, 24 h; GLP-1R form is constitutively active; note: nearly all actives have a fitted effect of over 55% in size
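Stable HEK293 clone (constitutively active GLP-1R + cAMP-response luciferase); 200 cells/uL plated, 12 h pre-culture, compound 24 hr, 37 deg C/5% CO2; detection reagent 12 min RT; luminescence.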
Of the large screens only hits and unclear results are named; the others gave an inactive call. Calls come from the whole dose curve; as a rule, active = well fitted curve in the direction sought with a large enough effect; inconclusive = small, poorly fitted or top-dose-only effect, or another doubt; inactive = no such curve, though single readings can be large; an effect the other way counts as inactive or inconclusive.

COc1cccc(Cn2c(-c3cccs3)noc2=O)c1	HEK293 tox inconclusive
CCCCC(=O)NC(=S)Nc1nnn(CCC)n1	HEK293 tox inconclusive, GLP1R inv ag 11µM
COc1cccc(CN(C)C[C@@H]2OCc3ccccc3-c3c(n(C)c4ccccc34)C(=O)N([C@@H](C)CO)C[C@H]2C)c1	HEK293 tox inconclusive, GLP1R inv ag 10µM (no result: Mito fusion act)
O=C(COc1ccc2ccccc2c1)N1CCN(CC2CC3C=CC2C3)CC1 (stereo unspecified)	GLP1R inv ag 8.9µM
C[C@]12CC[C@H]3[C@@H](CCC4=CC(=O)CC[C@@]43C)[C@@H]1CC[C@@H]2O	none (no result: Mito fusion act)
Cc1ccc(OP(=O)(NCc2ccccc2)Oc2ccc(C)cc2)cc1	Mito fusion act inconclusive, GLP1R inv ag 7.08µM
COc1cc(/C=C2\SC(=S)N(Nc3ncc(C(F)(F)F)cc3Cl)C2=O)ccc1O	HEK293 tox inconclusive, GLP1R inv ag 10µM
COC(=O)C1=C(c2ccc(Cl)c(C(F)(F)F)c2)C[C@@H]2CC[C@H]1N2C(=O)NCc1cc(C)oc1C(F)(F)F	GLP1R inv ag inconclusive
CC(C)C[C@@H](CO)N(Cc1ccccc1)S(=O)(=O)N(Cc1ccccc1)[C@@H](CO)CC(C)C	HEK293 tox inconclusive, GLP1R inv ag 2.51µM
O=C1C=C(N2CCOCC2)c2ccccc2C1=O	HEK293 tox 11.2µM, GLP1R inv ag inconclusive
COc1ccc(S(=O)(=O)N(CC(=O)NCc2ccccc2OC)c2ccc(C)cc2)cc1	GLP1R inv ag 3.16µM (no result: Mito fusion act, GLP-1R agonist, BRCA1 expr act)
Cc1cc(NCCN)nc2ccccc12	none
O=[N+]([O-])c1ccc(N2CCNCC2)cc1NCC1CCCO1 (stereo unspecified)	none
COc1ccccc1CN1CCN(C(=O)COc2ccc3ccccc3c2)CC1	GLP1R inv ag 10µM
